Consider nine compounds from PubChem BioAssay (NCI).

Structures are written as SMILES. Compounds without any hit were thinned out: in the full panel of roughly 83,000, 20% have a hit.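 Single-concentration screen, 48 h exposure, 96-well plates. Endpoint: percent growth. Below 10 = active.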 Unmarked numbers belong to inactive results. Calls of active or inactive are those of the source.

Among the test systems are EKVX NSCLC; SN12C renal; UO-31 renal; TK-10 renal; CAKI-1 renal; A498 renal; SR leukemia; OVCAR-8 ovarian; OVCAR-5 ovarian; OVCAR-4 ovarian; SK-OV-3 ovarian; IGROV1 ovarian; OVCAR-3 ovarian; NCI/ADR-RES ovarian; ACHN renal; CCRF-CEM leukemia; MOLT-4 leukemia; RPMI-8226 leukemia; HS 578T breast.
Assay in all cases: NCI-60 one-dose screen, 48 h (100 = growth as untreated, 0 = no growth, -100 = all killed)
Settings in all cases: 10 µM unless noted

`Oc1ccc2ccccc2c1N=Nc1ccccn1`: the growth was 22.2% with EKVX NSCLC; 35.4% in the assay with SN12C renal; 33.1% with UO-31 renal; 6% (active) in the assay with TK-10 renal; 11.7% in the assay with CAKI-1 renal; 79.9% with A498 renal. Also, the growth with SR leukemia is 8.18% (active); with OVCAR-8 ovarian it was 15.6%; in the assay on OVCAR-5 ovarian it was 46.8%; in the assay on OVCAR-4 ovarian, -6.48% (active); in the assay with SK-OV-3 ovarian, 33.6%; in the assay on IGROV1 ovarian, 25%. The growth in the assay on OVCAR-3 ovarian is 20.7%; in the assay on NCI/ADR-RES ovarian, 0.488% (active).

Regarding `N#CC(=C1SCS1)[N+](=O)[O-]`, the growth in the assay with EKVX NSCLC was 63.7%; in the assay with SN12C renal, 28%; with UO-31 renal it was 32.3%; in the assay with TK-10 renal, 3.93% (active); in the assay with ACHN renal, 24.5%; with A498 renal, 59.3%. Also, the growth is 2.01% (active) in the assay with CCRF-CEM leukemia; 3.81% (active) in the assay with MOLT-4 leukemia; 7.48% (active) in the assay with SR leukemia; 32% with RPMI-8226 leukemia; 18.9% in the assay with OVCAR-8 ovarian; 47% with OVCAR-5 ovarian. Moreover, the growth in the assay with OVCAR-4 ovarian was 42.6%; in the assay with SK-OV-3 ovarian, 55%; with IGROV1 ovarian, 24.5%; in the assay with OVCAR-3 ovarian it was 8.46% (active); in the assay on NCI/ADR-RES ovarian, 20.2%.

Take `Nc1ccc(-c2ccc(N)c(S(=O)(=O)O)c2)cc1S(=O)(=O)O`: the growth in the assay with EKVX NSCLC is 119%; in the assay on SN12C renal, 102%; in the assay on UO-31 renal, 94.5%; in the assay with TK-10 renal, 122%; with ACHN renal, 105%; with CAKI-1 renal, 123%. In addition, the growth is 141% in the assay on A498 renal; 127% in the assay with CCRF-CEM leukemia; 131% in the assay with MOLT-4 leukemia; 153% in the assay with SR leukemia; 110% in the assay with RPMI-8226 leukemia; 116% in the assay on OVCAR-8 ovarian. Moreover, the growth in the assay on OVCAR-5 ovarian is 116%; in the assay with OVCAR-4 ovarian, 108%; in the assay with SK-OV-3 ovarian, 103%; with IGROV1 ovarian it was 120%; in the assay on OVCAR-3 ovarian it was 108%; in the assay with HS 578T breast it was 113%. Besides, in the assay on NCI/ADR-RES ovarian, the growth was 114%.

Regarding `Cn1ccc(=Nc2ccc(NC(=O)c3ccc(N=c4ccn(C)c5ccc([N+](=O)[O-])cc45)cc3)cc2)cc1`, the growth in the assay with EKVX NSCLC was 77.5%; in the assay with SN12C renal, 45.3%; in the assay on TK-10 renal, 122%; in the assay with ACHN renal, 99.2%; in the assay with CAKI-1 renal, 113%; in the assay on A498 renal, 97.6%. The growth is 89.2% with CCRF-CEM leukemia; 126% in the assay on MOLT-4 leukemia; 107% in the assay on SR leukemia; 69.3% in the assay on OVCAR-8 ovarian; 87.9% in the assay on OVCAR-5 ovarian; 59.4% in the assay on OVCAR-4 ovarian. The growth in the assay with SK-OV-3 ovarian is 91.4%; with IGROV1 ovarian it was 64.8%; in the assay with OVCAR-3 ovarian it was 79.5%; in the assay with HS 578T breast, 100%; with NCI/ADR-RES ovarian, 106%.

Turning to `c1ccc(-c2cccc(-c3ccccn3)n2)nc1`, the growth with EKVX NSCLC was 15.8%; in the assay on SN12C renal, 10.5%; with UO-31 renal, 9.63% (active); with TK-10 renal, 32.9%; in the assay on ACHN renal it was 14%; in the assay with A498 renal it was 44.2%. In addition, the growth with CCRF-CEM leukemia was 5.02% (active); in the assay with MOLT-4 leukemia it was 3.3% (active); with SR leukemia it was 7.98% (active); in the assay on RPMI-8226 leukemia, 20.8%; in the assay on OVCAR-8 ovarian it was 12%; in the assay on OVCAR-5 ovarian, 59%. The growth in the assay with OVCAR-4 ovarian is 33.3%; with SK-OV-3 ovarian, 7.86% (active); with IGROV1 ovarian it was 19.3%; with OVCAR-3 ovarian it was 28.2%; in the assay on HS 578T breast, 67%; in the assay with NCI/ADR-RES ovarian, 1.8% (active).

On to `O=C(C[P+](c1ccccc1)(c1ccccc1)c1ccccc1)c1ccccc1`, for which the growth is 88.5% in the assay on EKVX NSCLC; 87.9% with SN12C renal; 71.8% in the assay on UO-31 renal; 94.4% in the assay on TK-10 renal; 94.3% with ACHN renal; 84.5% in the assay with CAKI-1 renal. The growth was 79.8% with A498 renal; 90.5% with CCRF-CEM leukemia; 90.4% in the assay with SR leukemia; 92.6% in the assay with RPMI-8226 leukemia; 95.9% with OVCAR-8 ovarian; 89.6% in the assay with OVCAR-5 ovarian. Besides, the growth with OVCAR-4 ovarian was 83.9%; with SK-OV-3 ovarian, 104%; in the assay on IGROV1 ovarian, 89.5%; in the assay with OVCAR-3 ovarian it was 93.8%; with HS 578T breast it was 96.9%; with NCI/ADR-RES ovarian, 82.8%.

Consider `CCN(CC)c1ccc(/C=C\C(=O)c2ccc(NC(C)=O)cc2)cc1`, for which the growth in the assay on EKVX NSCLC was 79.1%; in the assay with SN12C renal, 48.9%; in the assay with TK-10 renal it was 92.4%; in the assay on CAKI-1 renal, 54.9%; in the assay with A498 renal it was 71.6%; in the assay on CCRF-CEM leukemia it was 82.9%. The growth was 76.9% in the assay with RPMI-8226 leukemia; 76% in the assay on OVCAR-8 ovarian; 68.5% in the assay with OVCAR-5 ovarian; 90.6% in the assay with OVCAR-4 ovarian; 69.2% in the assay with SK-OV-3 ovarian; 75.5% in the assay on IGROV1 ovarian. For the same compound, the growth in the assay with OVCAR-3 ovarian was 104%; in the assay with HS 578T breast, 55.1%.

On to `O=C1C=CC(=O)N1c1ccc(O)cc1`, for which the growth in the assay on EKVX NSCLC is 109%; with SN12C renal, 104%; in the assay with UO-31 renal, 98.5%; with TK-10 renal, 103%; in the assay with ACHN renal it was 94.3%; in the assay with CAKI-1 renal, 107%. The growth with A498 renal was 104%; with CCRF-CEM leukemia, 81%; in the assay on MOLT-4 leukemia, 104%; with SR leukemia, 91.7%; in the assay on RPMI-8226 leukemia it was 91.9%; in the assay with OVCAR-8 ovarian, 109%. For the same compound, the growth was 105% in the assay with OVCAR-5 ovarian; 103% with OVCAR-4 ovarian; 106% with SK-OV-3 ovarian; 119% in the assay on OVCAR-3 ovarian; 118% with HS 578T breast; 106% with NCI/ADR-RES ovarian.

`c1csc(-c2[nH]nc3c2CCc2ccccc2-3)c1`: the growth with SN12C renal was 93.5%; with UO-31 renal it was 53.8%; with TK-10 renal, 27.8%; in the assay on ACHN renal it was 82.3%; with CAKI-1 renal it was 79%; in the assay with A498 renal, 77.7%. Besides, the growth with CCRF-CEM leukemia was 98.1%; in the assay with MOLT-4 leukemia, 69.6%; in the assay on SR leukemia, 105%; with RPMI-8226 leukemia it was 81.3%; in the assay on OVCAR-8 ovarian, 99.1%; in the assay with OVCAR-5 ovarian, 24.1%. For the same compound, the growth is 48.5% in the assay on OVCAR-4 ovarian; 98.1% in the assay on SK-OV-3 ovarian; 67.2% in the assay with IGROV1 ovarian; 28.1% in the assay on OVCAR-3 ovarian; 90% in the assay with HS 578T breast; 98.7% in the assay with NCI/ADR-RES ovarian.
